Screening results: PubChem BioAssay, National Center for Advancing Translational Sciences (NCATS)
An excerpt weighted towards active compounds, which were near 7.3% of everything screened.
FMDV antiviral = foot and mouth disease virus antiviral activity; Potency, µM (highest dose often 57.9 µM), without a hit: at the highest dose activity change, negative = inhibition, hits mostly inhibitors; hit rate 1.2% among 410,000; FMDV antiviral cell-based qHTS; calls by dose curve; tested in HEK293T cells; also: read-out not given here; potency is read from the fitted curve at half-maximal effect; nearly all actives have a fitted effect of over 45% in size
HCMV antiviral = inhibitors of human cytomegalovirus; HFF cells, HCMV-luciferase reporter, 72 h; active compounds read low; activity change, negative = inhibition, % at 57.5 µM; hit rate 4.5% among 410,000; in the data active = activity change below about -60%; inconclusive = no clear call, values can overlap the other calls; inactive = above about -39%
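Cell-based, HFFs, 1000 cells/well, 16 h 37C; cpds in DMSO + HCMV-luc, MOI 1 PFU/cell; 72 h 37C; OneGlo luminescence after 5 min RT; norm. to buffer vs Salinomycin 10uM.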
AmpC detergent = inhibitors of E. coli AmpC beta-lactamase with detergent; Potency, µM (top dose mostly 114 µM), for the others: at the top dose activity change, negative = inhibition, most hits filed as inhibitors; AmpC hydrolysis of nitrocefin, absorbance 480 nm, 0.01% Triton; P00811; hit rate 0.041% among 370,000;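 also: potency is read from the fitted curve at half-maximal effect; 0% = no-compound wells and -100% = no-enzyme wells; nearly all actives have a fitted effect of over 25% in size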
Target sequence (P00811 whole entry, looked up): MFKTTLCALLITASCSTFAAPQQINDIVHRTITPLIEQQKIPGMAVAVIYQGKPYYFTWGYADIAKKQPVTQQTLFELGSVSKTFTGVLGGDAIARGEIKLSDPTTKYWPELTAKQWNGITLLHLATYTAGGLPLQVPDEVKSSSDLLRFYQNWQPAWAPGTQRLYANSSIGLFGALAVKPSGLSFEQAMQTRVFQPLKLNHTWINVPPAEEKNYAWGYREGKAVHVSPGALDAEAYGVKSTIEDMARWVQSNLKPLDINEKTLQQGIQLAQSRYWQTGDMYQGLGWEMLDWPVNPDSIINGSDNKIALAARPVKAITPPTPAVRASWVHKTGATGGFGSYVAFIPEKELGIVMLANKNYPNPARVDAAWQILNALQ
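AmpC (5.3 nM in the dispensed reagent) in 20 mM phosphate pH 7.0 with 0.01% (detergent screen) or 0.0001% Triton X-100 was preincubated with compounds for 15 min at room temperature. Nitrocefin was then added from an 800 uM solution, and hydrolysis was followed at 480 nm.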
HCV inh = blocks hepatitis C virus | Huh7.5.1 HCVcc-Cre infection, luciferase reporter, 44 h | Potency, µM (titrated, usually from 41.8 µM), for the others: at the top dose activity change, negative = inhibition, hits mostly inhibitors | hit rate 3.4% among 340,000; also: potency is read from the fitted curve at half-maximal effect
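Reporter virus HCVcc-Cre (~0.5 moi) infects cells exposed to compound; seeding density 1,000 cells/well with 4 h settling beforehand. Luminescence, 15 sec read, taken 44 h post-infection following a 15 min RT substrate incubation.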
AmpC inh no detg = AmpC beta-lactamase inhibition without detergent; P00811; Potency, µM (doses to about 57.1 µM), for inactives: at the top dose activity change, negative = inhibition, hits mostly inhibitors; hit rate 0.52% among 330,000; AmpC nitrocefin hydrolysis, absorbance 480 nm, 0.0001% Triton;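 also: potency is read from the fitted curve at half-maximal effect; plate controls were no compound for no effect and no enzyme for full effect; nearly all actives have a fitted effect of over 20% in size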
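AmpC (5.3 nM in the dispensed reagent) in 20 mM phosphate pH 7.0 with 0.01% (detergent screen) or 0.0001% Triton X-100 was preincubated with compounds for 15 min at room temperature. Nitrocefin was then added from an 800 uM solution, and hydrolysis was followed at 480 nm.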
The depositor's hits bear a star; ! = not active in a repeat; [ ] = remark or other dose. Unless noted, calls follow the shape of the dose curve; as a rule, active = well fitted curve in the direction sought with a large enough effect; inconclusive = small, poorly fitted or top-dose-only effect, or another doubt; inactive = no such curve, though single readings can be large; an effect the other way counts as inactive or inconclusive. Unless noted, % is scaled to controls: 0 for no effect and ±100 for the full control effect.

What do the screens show for `COc1ccc(Cn2cccc(NC(=O)Nc3cccc(OC)c3)c2=O)cc1`?
FMDV antiviral: inconclusive; HCMV antiviral: 0; AmpC detergent: -4%; HCV inh: 14µM*; AmpC inh no detg: -30%

Results for Cc1c(C(=O)c2ccccc2)c2ccccc2n1C ?
FMDV antiviral: 3%; HCMV antiviral: -17; AmpC detergent: -5%; HCV inh: -25%; AmpC inh no detg: -26%

How did COc1ccccc1N(C)c1cc2c(c3c1ccn3C)C1CCC2C1 (stereo not given) do in these assays?
FMDV antiviral: -10%; HCMV antiviral: -89*

What do the screens show for `Cc1nn(-c2ccccc2)c(C)c1/C=N/NC(=O)c1cc(-c2ccc(Cl)s2)[nH]n1`?
FMDV antiviral: 4µM*; HCMV antiviral: -11; AmpC detergent: -11%; HCV inh: inconclusive; AmpC inh no detg: -21%

What do the screens show for `COc1ccc(-c2c(-c3ccc(OC)nc3)c3ccccc3n2C)cc1`?
FMDV antiviral: -2%; HCMV antiviral: 30; HCV inh: 22µM*; AmpC inh no detg: -12%

How did CN1C(C(=O)Nc2cccc(O)c2)=CC(c2ccco2)=NS1(=O)=O do in these assays?
FMDV antiviral: -27%; HCMV antiviral: -63*!; AmpC detergent: -2%; HCV inh: -15%; AmpC inh no detg: -13%

What do the screens show for `O=C(/C=C/c1ccccc1)c1cc(Br)ccc(=O)c1O`?
FMDV antiviral: inconclusive; HCMV antiviral: -107*; AmpC detergent: inconclusive; HCV inh: inconclusive; AmpC inh no detg: -48%

What do the screens show for `Cc1ccc(C(=O)c2cn(Cc3cccc(Cl)c3)c3nc(C)ccc3c2=O)cc1`?
FMDV antiviral: -21%; HCMV antiviral: -8; AmpC detergent: -2%

How did O=C(CSc1n[nH]c(-c2ccccn2)n1)Nc1ccccc1 do in these assays?
FMDV antiviral: -12%; HCMV antiviral: -79*; AmpC detergent: 4%; HCV inh: inconclusive; AmpC inh no detg: 12%

What do the screens show for `Cc1c(Cl)cccc1NC(=O)CCS(=O)(=O)c1ccc2c(c1)CC(C)N2C(=O)C1CC1` (stereo not given)?
FMDV antiviral: 0%; HCMV antiviral: -30; AmpC detergent: 16%

Results for CCc1ccc(NC(=O)Cn2nc3c4ccccc4n(Cc4ccccc4)cc-3c2=O)cc1 ?
FMDV antiviral: -16%; HCMV antiviral: inconclusive; AmpC detergent: -5%

How did Cc1cc(NCCCN2CCOCC2)n2nc(C)c(-c3ccccc3)c2n1 do in these assays?
FMDV antiviral: -16%; HCMV antiviral: 44; AmpC detergent: -13%; HCV inh: -26%; AmpC inh no detg: 114%

How did COc1cccc(CNC(=O)c2cc3oc4ccccc4c3n2C)c1OC do in these assays?
FMDV antiviral: -1%; HCMV antiviral: -35; AmpC detergent: 2%; HCV inh: inconclusive; AmpC inh no detg: 1%

How did COc1cc(C2c3c(-c4ccccc4O)n[nH]c3C(=O)N2CCO)ccc1OCC(C)C (stereo not given) do in these assays?
FMDV antiviral: -26%; HCMV antiviral: 20; AmpC detergent: 19%

How did Cc1cccc(N2CCN(c3ncnc4c3nc3n4CCCCC3)CC2)c1C do in these assays?
FMDV antiviral: -14%; HCMV antiviral: -28; AmpC detergent: 2%

How did O=C(Nc1cccc(Cl)c1)Nc1nnc(CSCCOc2ccc(Cl)cc2)s1 do in these assays?
FMDV antiviral: inconclusive; HCMV antiviral: -72*; AmpC detergent: inconclusive; HCV inh: 2.5µM*; AmpC inh no detg: -30%

How did COc1ccc2[nH]c3c4c(ccc3c2c1)C(=O)C=CC4=O do in these assays?
FMDV antiviral: 14µM*; HCMV antiviral: 81; AmpC detergent: 3%; HCV inh: inconclusive; AmpC inh no detg: -35%

How did COc1ccc(CN2C(=O)C(NC(=O)c3ccccc3C)(C(F)(F)F)N=C2c2ccccc2)cc1 (stereo not given) do in these assays?
FMDV antiviral: -23%; HCMV antiviral: -103*; AmpC detergent: -4%

How did Cc1cc(C(=O)Nc2ccccc2-c2nc(CNC(=O)c3cc4ccccc4cn3)c(C)o2)c(C)o1 do in these assays?
FMDV antiviral: 0%

What do the screens show for `CCCn1c(SCC(=O)N2c3ccccc3Sc3ccccc32)nc2c1c(=O)n(C)c(=O)n2C`?
FMDV antiviral: 6%; HCMV antiviral: -26; AmpC detergent: -1%; HCV inh: inconclusive; AmpC inh no detg: -11%

Results for CCC(C)N(CC(=O)Nc1cccc(C)c1C)C(=O)CCl (stereo not given) ?
FMDV antiviral: 16µM*; AmpC detergent: -13%; HCV inh: 1.3µM*; AmpC inh no detg: -7%

How did C=CCNC(=O)c1ccc(CN(c2ccc(OCC)cc2)S(=O)(=O)c2ccc(C)cc2)cc1 do in these assays?
FMDV antiviral: -2%; HCMV antiviral: -7; AmpC detergent: -1%; HCV inh: 11µM*; AmpC inh no detg: 12%

How did Cc1ccc2c(c1)c1c3n2CCN(C(=O)c2ccc(C(F)(F)F)cc2)C3CCC1 (stereo not given) do in these assays?
FMDV antiviral: -18%; HCMV antiviral: -1; AmpC detergent: -7%

What do the screens show for `COc1cc(OC)cc(C(=O)Nc2ccc(S(=O)(=O)N3CCCCC3c3cccnc3)cc2)c1` (stereo not given)?
FMDV antiviral: inconclusive; HCMV antiviral: -68*; AmpC detergent: -3%

How did CCc1nc2cc(C(=O)N(C)CC3COCCO3)cc(NC(=O)c3ccccc3OC)c2n1C (stereo not given) do in these assays?
FMDV antiviral: -6%

Results for COc1ccc(C(=O)NC(=S)N2CCOCC2)cc1OC ?
FMDV antiviral: -5%; HCMV antiviral: 25; AmpC detergent: 2%; HCV inh: 6%; AmpC inh no detg: -7%
